Assay results published in PubChem BioAssay AID1347416 (National Center for Advancing Translational Sciences (NCATS), 2020).
In all, about 4,100 compounds went through this assay and about 1,600 (39%) were called active. Not shown: some 25% with an inconclusive outcome. The call rests on the fitted dose curve; in most records, active means well fitted inhibition curve with a large enough effect; inconclusive means small, poorly fitted or top-dose-only effect; inactive means no such curve, though single readings can be large or run the other way. The list shows a part of the results.
On the % scale 0 is the no-effect control and ±100 the full control effect; potency means the concentration at half of the fitted maximal effect.

Experiment: qHTS Validation assay for Inhibitors of Plasmodium falciparum Dd2 growth in vitro; further: nearly all actives have a fitted effect of over 70% in size
Settings: P. falciparum Dd2 in RBCs, SYBR Green growth, 72 h; series mostly up to 28.7 µM; activity change, negative = inhibition: at the top concentration
Summary of the method: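 P. falciparum Dd2-infected red blood cells (2.5% hematocrit, 0.3% parasitemia) grown 72 h at 37 °C under 5% O2 with compounds in a titration, 29 uM to 0.5 nM final. Growth read as SYBR Green-1 fluorescence after ~16 h lysis; artesunate 300 nM as positive control.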
In the case of `O=C(CSc1nc(Nc2ccccc2)nc(N2CCOCC2)n1)Nc1cc(Cl)ccc1O`, the Potency was 2.37 µM (active). For `O=C(O)COc1ccc(-c2nccc(-c3cccs3)n2)cc1`, the “activity change, negative = inhibition” value was 25.3% (inactive). With `Cc1[nH]n(-c2ccccc2)c(=O)c1/C=N/Nc1nncc(-c2ccccc2)n1` the Potency was 4.22 µM (active). In the case of `COc1ccc(NS(=O)(=O)c2cc(NC(=O)/C=C/c3cc(OC)c(OC)c(OC)c3)ccc2N2CCCCC2)cc1`, the Potency was 6.68 µM (active). In the case of `COc1ccc(C2c3ccc4ccccc4c3Oc3ncn(CCCN(C)C)c(=N)c32)cc1` (stereo unspecified), the Potency was 2.99 µM (active). With `O=c1oc2c(CN3CCOCC3)c(O)ccc2cc1-c1ccccc1` the Potency was 9.44 µM (active). With `O=C(NC[C@H]1OC[C@@H](NCc2ccccc2F)[C@@H]1O)Nc1ccccc1` the “activity change, negative = inhibition” value was -11.3% [at 43.1 µM] (inactive). For `O=C(O)COc1ccc(-c2nccc3c2C(=O)N(Cc2ccccc2)CC(CNC(=O)c2ccc(F)cc2)O3)cc1` (stereo unspecified), the “activity change, negative = inhibition” value was -17.6% (inactive). In the case of `N#Cc1c2c(c(NCc3ccco3)n3c1nc1ccccc13)CCC2`, the Potency was 2.37 µM (active). With `CC(C)N(C)Cc1nnnn1CC(=O)N1CCC(O)(c2cccnc2)CC1` the “activity change, negative = inhibition” value was 51.6% (inactive). For `CC1=C[C@@H](CNC2CC2)[C@H](C(C)C)C[C@H]1Cc1nnc(-c2ccc(C)cc2)o1`, the Potency was 17.2 µM (active). In the case of `CC(=O)Nc1ccc(NC2=Nc3ccccc3N3C2=Nc2c(c(C)nn2-c2ccccc2)C3c2ccccc2)cc1` (stereo unspecified), the Potency was 6.68 µM (active). For `COC(=O)c1ccc2c(=O)n(CCCCCC(=O)NCCc3ccccc3)c(=O)[nH]c2c1`, the “activity change, negative = inhibition” value was 3.51% (inactive). For `CNC(=O)N1CCC(C2CCN(C(=O)CCCC(=O)O)C2)CC1` (stereo unspecified), the “activity change, negative = inhibition” value was 13.7% (inactive). With `CC1CCN(S(=O)(=O)c2ccc(NC(=O)c3ccco3)cc2)CC1` the “activity change, negative = inhibition” value was 4.42% (inactive). For `CNC(=O)c1cc(-c2ccncc2)cc2c1OCCN2Cc1cccnc1`, the “activity change, negative = inhibition” value was -14.5% [at 43.1 µM] (inactive). For `CC(C)c1nc2c(c(-c3ccc(O)cc3)n1)CCN(Cc1ccccc1C(F)(F)F)CC2`, the Potency was 4.73 µM (active). In the case of `Cc1ccccc1C(=O)N1CCC(c2nc3ccccc3s2)CC1`, the “activity change, negative = inhibition” value was 1.54% (inactive). For `Cc1ccc(NC(=O)c2c(C)oc3ccc(O)c(CN(C)Cc4ccccc4)c23)c(C)c1`, the Potency was 5.96 µM (active). With `O=C(c1cccs1)N1CCCCCC1CN1CCCC1` (stereo unspecified) the Potency was 10.6 µM (active). For `O=C(NNc1nc(-c2ccc(Br)cc2)cs1)c1ccco1`, the Potency was 5.31 µM (active). For `CCOC(=O)Cn1c(=O)c2c(nc(N3CCCCC3)n2C)n(C)c1=O`, the “activity change, negative = inhibition” value was 18.2% (inactive). For `Cc1ccc(OCc2nc(C3CCN(C(=O)c4c5c(nc6ccccc46)CCCC5)CC3)no2)cc1`, the Potency was 9.44 µM (active). In the case of `CC(C)c1nc2c(c(-c3ccc(O)cc3)n1)CCN(CC1CCCCC1)CC2`, the Potency was 4.73 µM (active). For `COc1ccc(-c2noc([C@@H]3CCCN3C(=O)CCCc3ccccc3)n2)cc1`, the “activity change, negative = inhibition” value was 1.4% (inactive). With `CCOc1cc(C(=O)N2CCC(CC3CC(c4cccc(Br)c4)=NO3)(C(=O)NCC3CCCCC3)CC2)cc(OCC)c1OCC` (stereo unspecified) the Potency was 1.68 µM (active).
